From PubChem BioAssay
Most compounds without a hit are left out; they make up all but 3.2% or so of the library.
Kir21 inh: inhibitors of mouse Kir2.1 inward-rectifier potassium channel. 310,000 tested, 0.85% active. AID 1672, 2009. B-score at 10 µM. HEK293-Kir2.1, FluxOR thallium flux fluorescence; active compounds read low. Inward rectifier potassium channel 2 (Mus musculus), P35561;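 active = fluorescence ratio B-score at or below minus 3 SD of library scores, with starting-brightness B-score within 2 SD, cut at about -4.2 in these data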;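 note: channel flux triggered by added potassium and thallium sulfate stimulus; B-score of peak minus minimum fluorescence over baseline after thallium stimulus; more negative B-score means stronger Kir2.1 block with less thallium influx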
CHT inh: inhibitors of human choline transporter CHT; High affinity choline transporter 1 (Homo sapiens), Q9GZV3; CHT-expressing cells, membrane potential dye, choline response; active compounds read low; B-score at 10 µM; 310,000 tested, 0.86% active; AID 488975, 2010;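 active = B-score over 3 SD under the library average, and starting fluorescence ratio not unusually high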;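 note: choline stimulus applied at its EC90 after an EC20 pre-addition; B-score computed on integrated fluorescence ratio after choline addition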
Rce1 inh: yeast Rce1p protease inhibitors, primary screen, biochemical, fluorescence, cell-free homogeneous. calls only. yeast membranes, quenched prenylated peptide cleavage fluorescence. 290,000 tested, 0.27% active. CAAX prenyl protease 2 (Saccharomyces cerevisiae (strain ATCC 204508 / S288c)), Q03530;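 active = fall in fluorescence gain of 50% or more versus controls, with final raw signal at or below 3038400; inconclusive = same 50% fall but final raw signal above 3038400; inactive = fall in fluorescence gain under 50%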
Target sequence (Q03530 whole entry, looked up): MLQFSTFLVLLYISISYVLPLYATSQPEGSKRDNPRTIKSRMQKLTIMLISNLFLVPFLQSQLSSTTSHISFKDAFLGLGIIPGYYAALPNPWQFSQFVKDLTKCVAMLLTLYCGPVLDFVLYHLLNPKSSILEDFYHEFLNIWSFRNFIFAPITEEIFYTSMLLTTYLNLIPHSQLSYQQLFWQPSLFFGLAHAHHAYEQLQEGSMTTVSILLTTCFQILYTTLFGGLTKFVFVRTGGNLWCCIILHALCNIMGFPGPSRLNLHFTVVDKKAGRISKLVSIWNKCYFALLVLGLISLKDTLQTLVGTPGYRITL
CHT allo act: CHT positive allosteric modulators, primary screen, cell-based, membrane potential dye, choline EC20. High affinity choline transporter 1 (Homo sapiens), Q9GZV3. CHT-expressing cells; active compounds read high; LV-AA mutant CHT in HEK293 cells. B-score at 10 µM. 310,000 tested, 0.49% active. AID 488977, 2010;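 active = initial fluorescence not abnormally high and integrated response B-score, plate-corrected, over 3 SD above library mean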
TMEM16A inh: TMEM16A chloride channel inhibitors, primary screen, cell-based, HTS | 310,000 tested, 1.2% active | normalized B-score (activity score, 25-100; higher = stronger inhibition) at 10 µM | Anoctamin-1 (Mus musculus), Q8BHY3 | AID 588511, 2011 | HEK293 TMEM16A/YFP iodide influx fluorescence, ionomycin;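 active = ratio plate-corrected score three or more library SD toward inhibition, starting fluorescence score within five deviations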;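 note: score derived from kinetic fluorescence span divided by baseline fluorescence per well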
ANO1 activ: TMEM16A chloride channel activators or potentiators, primary screen, cell-based, HTS; HEK293 TMEM16A/YFP-H148Q/I152L, iodide quench fluorescence; active compounds read low; B-score at 10 µM; 340,000 tested, 0.3% active; AID 623877, 2012;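 active = fluorescence-ratio B-score plate-corrected deviation score at least 3 library SD below zero, with starting fluorescence score within 5 deviations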;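 note: channel opened by trigger with iodide after compound preincubation; score built on the fluorescence ratio of max minus min over baseline; more negative score means more quench and so TMEM16A activation or potentiation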
Hits are given with their value.

How did CC(=O)c1cccc(S(=O)(=O)N2CCC(C(=O)N(C)Cc3ccc(Cl)s3)CC2)c1 do in these assays?
ANO1 activ: inactive

Results for COc1ccc(Cl)cc1NCCC(O)c1ccc(F)cc1 (stereo not drawn) ?
Kir21 inh: -4.79; CHT inh: inactive; Rce1 inh: inactive; CHT allo act: inactive; TMEM16A inh: inactive; ANO1 activ: inactive

Results for O=C(CN1CCOCC1)Nc1ncc(Cc2cccc3ccccc23)s1 ?
Kir21 inh: inactive; CHT inh: inactive; Rce1 inh: inactive; CHT allo act: inactive; TMEM16A inh: 25; ANO1 activ: inactive

Results for Clc1ccc(CNc2nc(N3CCOCC3)nc(N3CCOCC3)n2)cc1 ?
Kir21 inh: inactive; CHT inh: inactive; Rce1 inh: inactive; CHT allo act: inactive; TMEM16A inh: inactive; ANO1 activ: -7.6

How did COc1ccccc1NC(=O)CSc1nnnn1-c1ccc2c(c1)OCO2 do in these assays?
Kir21 inh: inactive; CHT inh: inactive; Rce1 inh: inactive; CHT allo act: inactive; TMEM16A inh: inactive; ANO1 activ: -7.5

Results for Cc1ccccc1NC(=O)Cc1nc(COC(=O)CCNS(=O)(=O)c2ccccc2)cs1 ?
Kir21 inh: inactive; CHT inh: inactive; Rce1 inh: inactive; CHT allo act: inactive; TMEM16A inh: inactive; ANO1 activ: inactive

Results for COc1ccc(OC)c(CN2CCN(C(=O)[C@@H](NC(=O)c3cccc(C)c3)C(C)C)CC2)c1 ?
ANO1 activ: inactive

What do the screens show for `CCOC(=O)c1c(N)sc2c1CCN(CCc1ccccc1)C2`?
Kir21 inh: inactive; CHT inh: inactive; Rce1 inh: inactive; CHT allo act: 8.06; TMEM16A inh: inactive; ANO1 activ: inactive

How did Cc1ccc(S(=O)(=O)N(C)c2c(C)ccc(S(N)(=O)=O)c2C)cc1 do in these assays?
Kir21 inh: inactive; CHT inh: inactive; Rce1 inh: inactive; CHT allo act: inactive; TMEM16A inh: inactive; ANO1 activ: inactive

How did CCOC(=O)CSc1cc(CS(C)(=O)=O)nc(-c2ccccn2)n1 do in these assays?
Kir21 inh: inactive; CHT inh: inactive; Rce1 inh: inactive; CHT allo act: inactive; TMEM16A inh: inactive; ANO1 activ: -6.6

How did COc1cccc(-c2nn(C)c3sc(C(=O)NCCCN(C)Cc4ccccc4)cc23)c1 do in these assays?
Kir21 inh: inactive; CHT inh: inactive; Rce1 inh: inactive; CHT allo act: inactive; TMEM16A inh: inactive

Results for O=c1cc(CN2CCCc3ccccc32)nc2sccn12 ?
Kir21 inh: inactive; CHT inh: inactive; Rce1 inh: inactive; CHT allo act: inactive; TMEM16A inh: inactive; ANO1 activ: -11

Results for Cc1c(N=Nc2ccc(O)cc2)c(=O)n(-c2ccccc2)n1C ?
Kir21 inh: inactive; CHT inh: inactive; Rce1 inh: inactive; CHT allo act: inactive; TMEM16A inh: inactive; ANO1 activ: inactive

How did CC1Cc2ccccc2N1C(=O)CSc1nn2c(=O)c(C(C)(C)C)nnc2s1 (stereo not drawn) do in these assays?
Kir21 inh: inactive; CHT inh: inactive; Rce1 inh: inactive; CHT allo act: inactive; TMEM16A inh: inactive; ANO1 activ: -37

What do the screens show for `CCOc1ccccc1NC(=O)CN(c1ccc(OC)cc1OC)S(=O)(=O)c1ccccc1[N+](=O)[O-]`?
Kir21 inh: inactive; CHT inh: inactive; Rce1 inh: inactive; CHT allo act: inactive; TMEM16A inh: inactive; ANO1 activ: -5.2

How did COc1ccc(CC(=O)Nc2nc(C)cs2)cc1 do in these assays?
Kir21 inh: inactive; CHT inh: inactive; Rce1 inh: inactive; CHT allo act: inactive; TMEM16A inh: inactive; ANO1 activ: inactive

What do the screens show for `OC(C1=CC(=Cc2ccncc2)c2ccccc21)c1ccncc1` (stereo not drawn)?
ANO1 activ: inactive

Results for CCOC(=O)C(CSCC(=O)c1ccc(Br)cc1)NC(=O)OC(C)(C)C (stereo not drawn) ?
Kir21 inh: inactive; CHT inh: inactive; Rce1 inh: inactive; CHT allo act: inactive; TMEM16A inh: 100

How did COc1cccc(NC(=O)Nc2cccn(Cc3ccc(C)cc3)c2=O)c1 do in these assays?
Kir21 inh: inactive; CHT inh: inactive; Rce1 inh: active; CHT allo act: inactive; TMEM16A inh: inactive; ANO1 activ: inactive

What do the screens show for `Cc1ccc(C2SCCN2C(=O)c2ccc([N+](=O)[O-])cc2)cc1` (stereo not drawn)?
Kir21 inh: -6.53; CHT inh: inactive; Rce1 inh: inactive; CHT allo act: inactive; TMEM16A inh: inactive; ANO1 activ: inactive

How did CCOC(=O)C1CCN(CCCSc2ccc(Cl)cc2)CC1 do in these assays?
Kir21 inh: -4.2; CHT inh: inactive; Rce1 inh: inactive; CHT allo act: inactive; TMEM16A inh: inactive; ANO1 activ: inactive

What do the screens show for `O=C(O)CN1C(=O)/C(=C\c2ccc(OC(=O)c3ccco3)cc2)SC1=S`?
Kir21 inh: inactive; CHT inh: inactive; Rce1 inh: inactive; CHT allo act: inactive; TMEM16A inh: inactive; ANO1 activ: -5.9

How did CNc1snc(C)c1C(=O)OC(C)C(=O)NCc1ccccc1 (stereo not drawn) do in these assays?
ANO1 activ: inactive

How did FC(F)(F)c1cc(CCN2CCNC[C@H]2Cc2cccc3ccccc23)cc(C(F)(F)F)c1 do in these assays?
Kir21 inh: inactive; CHT inh: inactive; Rce1 inh: inactive; CHT allo act: inactive; TMEM16A inh: inactive; ANO1 activ: -9.7

What do the screens show for `COc1ccc(-c2nc(SCC(=O)NC3CCCCC3)n[nH]2)cc1`?
Kir21 inh: inactive; CHT inh: inactive; Rce1 inh: inactive; CHT allo act: inactive; TMEM16A inh: inactive; ANO1 activ: inactive

What do the screens show for `C=CCn1c(SCc2ccc(C#N)cc2)nnc1-c1cccc(Cl)c1`?
Kir21 inh: -11; CHT inh: inactive; Rce1 inh: inactive; CHT allo act: inactive; TMEM16A inh: inactive; ANO1 activ: inactive
